Screens as filed in PubChem BioAssay.
UHRF1 MBD2 ctr: UHRF1 methylated DNA binding inhibitors, primary screen, counter-screen for MBD2 inhibitor project, biochemical, TR-FRET, human UHRF1, single concentration; 0.75% of 370,000 active; inhibition, % at 4.4 µM; E3 ubiquitin-protein ligase UHRF1 (Homo sapiens), Q96T88; UHRF1 binding to methylated oligo; in the data active = inhibition above about 21%;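 note: UHRF1 SRA domain binding a hemimethylated CpG hairpin DNA probe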
MBD2 DNA inh: inhibitors of MBD2 binding to methylated DNA, primary screen, biochemical, TR-FRET, DNA-binding domain, human. 0.31% of 370,000 active. inhibition, % at 4.4 µM. MBD2 binding to methylated oligonucleotide. Methyl-CpG-binding domain protein 2 (Homo sapiens), Q9UBB5; in the data active = inhibition above about 13%
Target sequence (Q9UBB5 whole entry, looked up, the tested form may be a part): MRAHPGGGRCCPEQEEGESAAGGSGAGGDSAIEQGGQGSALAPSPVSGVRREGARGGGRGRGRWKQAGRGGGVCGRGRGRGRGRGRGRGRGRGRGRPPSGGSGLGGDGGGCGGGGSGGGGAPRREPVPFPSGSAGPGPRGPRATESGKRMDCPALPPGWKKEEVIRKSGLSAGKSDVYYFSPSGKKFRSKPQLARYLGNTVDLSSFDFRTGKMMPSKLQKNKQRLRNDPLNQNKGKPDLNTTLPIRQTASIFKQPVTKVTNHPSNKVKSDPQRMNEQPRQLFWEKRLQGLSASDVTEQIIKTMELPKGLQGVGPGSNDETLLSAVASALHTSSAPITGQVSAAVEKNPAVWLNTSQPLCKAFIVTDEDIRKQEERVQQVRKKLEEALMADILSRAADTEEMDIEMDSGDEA
PRMT1 inh: PRMT1 methyltransferase inhibitors, primary screen, biochemical, fluorescence polarization; Protein arginine N-methyltransferase 1 (Homo sapiens), Q99873; 1.3% of 370,000 active; inhibition, % at 2.79 µM; AID 652257, 2013; recombinant PRMT1, activity-based probe fluorescence polarization;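 active = inhibition above about 21% made by adding two undisclosed values, limit read from the data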
LEDGF integ inh: blockers of LEDGF/p75-dependent integrase strand transfer – biochemical, TR-FRET, high throughput, primary screen. HIV-1 integrase (with human LEDGF/p75). TR-FRET IN-LEDGF/p75 DNA integration, Eu/Cy5. inhibition, % at 3.7 µM. 0.64% of 370,000 active. AID 743269, 2014;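 active = inhibition above the screen-wide mean plus 3 SD, cut at about 13% in these data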;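 note: signal is the Cy5 over europium emission ratio at 671 and 618 nm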
Each line names hits and unclear results; the compound was inactive in the other large screens. In the library only some 2.5% were active in any assay of this set; here they are far more common.

Cc1ccc(C(C[N+](=O)[O-])Sc2ccc(N)cc2)cc1 (stereo not given)	PRMT1 inh 67
CC1Cc2[nH]c(=S)[nH]c(=O)c2C(C)O1 (stereo not given)	none
Fc1ccc(Nc2nc(-c3ccncc3)cs2)cc1	UHRF1 MBD2 ctr 28
Cc1ccc(N2CCN(S(=O)(=O)c3ccc(C)cc3)CC2)cc1	none
Cc1ccc(NC(=O)c2sc3nc[nH]c(=O)c3c2C)c(C)c1	UHRF1 MBD2 ctr 23
O=[N+]([O-])c1ccc2c(c1)-c1ccccc1C2O (stereo not given)	PRMT1 inh 36
Cc1cc(CN2CCCC(CO)(Cc3cccc(Cl)c3)C2)n[nH]1 (stereo not given)	UHRF1 MBD2 ctr 24
CCC[C@H]1CC(=O)C=C(c2ccc(OC)cc2)ON1C(=O)OC(C)(C)C	none
O=C(NCc1ccccn1)c1ccc2c(c1)N(Cc1ccccc1)CCS2	none
O=C(C1CC1)N1CCCN(C(=O)C2CC2)CC1	none
Cc1ccc(S(=O)(=O)N2CCCCC2)cc1NC(=O)COC(=O)c1ccc(O)cc1	UHRF1 MBD2 ctr 34.3
O=C1C(Cl)=C(NC(=O)c2ccccc2)C(=O)C(Cl)=C1NC(=O)c1ccccc1	PRMT1 inh 96
Cn1c2c(c(=O)n(C)c1=O)C(c1ccc(C(F)(F)F)cc1)CC(=O)N2 (stereo not given)	UHRF1 MBD2 ctr 31
COc1cc(CNc2ccc3[nH]c(=O)[nH]c3c2)ccc1OCc1cccc(C)c1	none
COC(=O)[C@]12C[C@H](CC(=O)NCC3CCCCC3)C(=O)N(Cc3ccc4c(c3)OCO4)C1=C[C@H](C(C)(C)C)O[C@@H]2C	UHRF1 MBD2 ctr 23
C=CCNC(=O)CN(C(=O)Cc1ccc(Cl)nc1)c1cccc(Br)c1	none
CC(=O)OCC1=C(C(=O)O)N2C(=O)[C@@H](NC(=O)Cc3cccs3)[C@H]2SC1	none
Cc1cccc(C(=O)NCC(=O)NC(C)CCc2ccccc2)c1 (stereo not given)	UHRF1 MBD2 ctr 22.2
C[C@H](CO)N1C[C@H](C)[C@H](CN(C)C(=O)c2ccc3ccn(C)c3c2)OCc2cnnn2CCCC1=O	none
O=C(CCNC(=O)c1ccc([N+](=O)[O-])cc1)Nc1cccc(S(=O)(=O)N2CCCCCC2)c1	none
O=C(c1ccc2ncsc2c1)N1CCCC(C(F)(F)F)C1 (stereo not given)	none
C[n+]1c(/C=C/c2ccc3c(c2)OCO3)ccc2ccccc21	none
O=C(NN1C(=O)/C(=C\c2ccc(O)c([N+](=O)[O-])c2)SC1=S)c1ccccc1Cl	none
C/C=C\C=C/C(=O)Nc1cccc(C2=NOC3(C2)C[C@H](C(N)=O)N(C(=O)CC)C3)c1 (stereo not given in full)	none
O=[N+]([O-])c1ccccc1S(=O)(=O)NC1CCCCCCC1	none
N#CCCCN1C(=O)C(=C(C#N)C#N)c2ccccc21	PRMT1 inh 23.6
CCCC(=O)N(C1CC(C)C(C#N)(C#N)C1(C#N)C#N)N(C)C (stereo not given)	PRMT1 inh 22
C[C@H]1[C@H](NC(=O)C(=NOC(C)(C)C(=O)O)c2csc(N)n2)C(=O)N1S(=O)(=O)O	UHRF1 MBD2 ctr 25
O=C(NNC(=O)C1CCN(Cc2ccc(F)cc2Cl)CC1)Nc1ccc([N+](=O)[O-])cc1	UHRF1 MBD2 ctr 29
CC(=O)Nc1sc2c(c1-c1nc3ccccc3s1)CCN(C(C)=O)C2	none
COc1ccc(CN2C(=O)CCC2(C)c2nnnn2-c2c(C)cccc2C)cc1OC (stereo not given)	none
Cc1ccc([C@H]2C[C@@H](n3cc(-c4ccc(F)cc4)nn3)[C@H](O)CN2C(=O)c2cccs2)cc1	none
CCC1CCc2c(sc(NC(=O)c3cnccn3)c2C(N)=O)C1 (stereo not given)	PRMT1 inh 24
CC1=C(C(=O)N(C)C)CC(CC(=O)NCCCN(C)C)C(=O)N1CCCN1CCCC1=O (stereo not given)	UHRF1 MBD2 ctr 24
Cc1cccc(NC2=C(C#N)C(=O)NC3(CCCC3)S2)c1	UHRF1 MBD2 ctr 24
CN(Cc1ccccc1)C(=O)[C@@H]1CCCN1C(=O)[C@@H]1CCCN1C(=O)c1cccc2ccccc12	none
Cc1ccc(-n2nnc(-c3nccs3)n2)cc1	none
CC(=O)C(C(C)=O)c1c(Cl)c(O)c(O)c2c(C(=O)c3ccccc3)coc12	PRMT1 inh 79, LEDGF integ inh 51
Cc1cc(C)n2nc(CC(=O)NCc3ccc(F)cc3)nc2n1	UHRF1 MBD2 ctr 99
CCC(C(=O)NC1CCN(C)CC1)c1ccccc1 (stereo not given)	none
CN(C(=S)NC(=O)C12CC3CC(CC(C3)C1)C2)c1ccc(O)cc1	PRMT1 inh 26.4, LEDGF integ inh 15.3
Cc1nc2ccc(S(=O)(=O)N(C)CC(=O)NCc3ccc4c(c3)OCO4)cc2s1	none
CC1=C(C)/C(=N\OS(=O)(=O)c2ccc(C)cc2)C=CC1=O	PRMT1 inh 23.7
Cc1ccc(C(=O)OCC(=O)N2CCCCCC2)c(O)c1	UHRF1 MBD2 ctr 29
COc1ccccc1NS(=O)(=O)c1cc(NC(=O)C2CCCC2)ccc1N1CCOCC1	PRMT1 inh 23
O=C(COC(=O)c1cc(=O)[nH]c2ccccc12)NC1CCCC1	UHRF1 MBD2 ctr 30
COc1ccc(CN2c3cc(S(=O)(=O)N4CCOCC4)ccc3N3CCCC32)cc1 (stereo not given)	none
CC1=C(C(=O)N(C)C)CC(CC(=O)NC2CC2)C(=O)N1CCC1=CCCCC1 (stereo not given)	none
COc1ccc(NC(=O)C(Cl)=C(Cl)Cl)cn1	none
CCOc1ccc(CN(C)c2nc(-c3cccnc3)nc3ccccc23)cc1OC	none
CCN1CCN(c2ccc(S(=O)(=O)N3CCCCC3)cc2NC(=O)CC(C)c2ccccc2)CC1 (stereo not given)	UHRF1 MBD2 ctr 51.6
CC(C)(C)n1nnnc1C(c1ccccc1)N1CCN(CCN2CCOCC2)CC1 (stereo not given)	none
C[C@@H]1CN([C@@H](C)CO)C(=O)c2cc(NC(=O)c3ccccc3)ccc2O[C@@H](C)CCCCO[C@@H]1CN(C)S(=O)(=O)c1ccc(F)cc1	UHRF1 MBD2 ctr 21.4
COc1ccc(OC)c(C(=O)N(C[C@H]2CC[C@@H]([C@@H]3CC[C@H](CO)O3)O2)C(C(=O)NC(C)(C)C)c2ccc(-c3ccccc3)cc2)c1 (stereo not given in full)	none
O=C(COc1ccc([N+](=O)[O-])cc1)Nc1cc(S(=O)(=O)N2CCCCC2)ccc1N1CCCCC1	UHRF1 MBD2 ctr 22.2
O=C(CSc1nc(-c2ccccc2Cl)ns1)c1ccc(Cl)cc1	UHRF1 MBD2 ctr 32
CCOC(=O)c1cn(CC(=O)Nc2cccc(F)c2)nn1	none
O=C(CN1CCN(c2ccc(O)cc2)CC1)Nc1ccc2c(c1)OCCO2	PRMT1 inh 24
CCn1c(N)c(C(=O)NC)sc1=S	PRMT1 inh 25
CN(C)c1cccc(CNC(=O)c2ccc3nc([C@@H]4O[C@H](CO)[C@H](O)[C@H](O)[C@H]4O)[nH]c3c2)c1	UHRF1 MBD2 ctr 81
COc1cc(C2Nc3ccccc3NC3=C2C(=O)CC(C)(C)C3)cc(OC)c1OC(C)=O (stereo not given)	none
CCCCN1CC(N2CCN(Cc3ccccc3)CC2)CS1(=O)=O (stereo not given)	none
Cc1cc(NC(=O)CCc2ccc(-c3ccccc3)o2)no1	none
Cc1c(C(=O)Nc2ccc(Cl)cc2)c2ccccn2c1CCc1ccncc1	UHRF1 MBD2 ctr 24
